# High-throughput results (PubChem)
# Only some compounds are listed: those with a hit (about 6% of all), similar ones and a draw of the others.
# Bst PK mod – pyruvate kinase (B. stearothermophilus) modulation; purified pyruvate kinase, luminescence ATP production; ribose 5-phosphate activator present at AC10; Potency, µM; hit rate 1.2% among 51,000; in the data active means potency below about 11 µM; inconclusive means mostly about 12 µM to 25 µM;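 the screen sought inhibitors and activators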;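 further: scaled between full activation by ribose 5 phosphate and full inhibition by luteolin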
# Luciferase inh – inhibitors of firefly luciferase. hit rate 2.2% among 72,000. Potency, µM (top dose mostly 57.1 µM), for inactives: top-dose activity change, negative = inhibition, hits mostly inhibitors. purified firefly luciferase, luminescence, 8 min. AID 411. P08659; further: nearly all actives have a fitted effect of over 40% in size
#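 Here, luciferase activity is measured as luminescence following an 8 min room-temperature reaction at 10 uM ATP, pH 7.2. Every library sample is titrated.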
# 15-hLO inh – blocks human 15-lipoxygenase activity | AID 887 | purified 15hLO-1, xylenol orange hydroperoxide absorbance | hit rate 1.4% among 74,000 | P16050 | Potency, µM (series often up to 57.1 µM), for inactives: at the top dose activity change, negative = inhibition, hits mostly inhibitors; further: nearly all actives have a fitted effect of over 55% in size
# Target sequence (P16050 whole entry, looked up): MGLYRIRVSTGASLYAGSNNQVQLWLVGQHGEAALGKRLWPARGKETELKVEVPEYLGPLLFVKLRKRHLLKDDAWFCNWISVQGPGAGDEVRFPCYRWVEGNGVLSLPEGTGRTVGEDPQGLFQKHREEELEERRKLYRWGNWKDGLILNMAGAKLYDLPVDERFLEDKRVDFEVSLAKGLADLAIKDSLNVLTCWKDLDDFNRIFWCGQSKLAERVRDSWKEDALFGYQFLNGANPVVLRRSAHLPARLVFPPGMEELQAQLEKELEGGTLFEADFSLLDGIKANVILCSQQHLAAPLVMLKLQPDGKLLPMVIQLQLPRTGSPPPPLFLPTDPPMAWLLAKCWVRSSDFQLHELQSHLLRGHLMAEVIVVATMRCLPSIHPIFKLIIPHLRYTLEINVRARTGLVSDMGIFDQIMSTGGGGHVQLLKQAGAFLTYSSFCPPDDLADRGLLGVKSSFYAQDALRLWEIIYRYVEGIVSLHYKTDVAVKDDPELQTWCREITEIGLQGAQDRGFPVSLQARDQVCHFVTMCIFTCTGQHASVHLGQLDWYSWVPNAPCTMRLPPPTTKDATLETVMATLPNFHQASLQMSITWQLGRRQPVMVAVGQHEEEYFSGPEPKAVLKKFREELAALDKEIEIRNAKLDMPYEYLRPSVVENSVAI
#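 40 nM 15hLO-1 + cpd, 15 min RT; start w/ 50 uM AA (final), 6 min RT; stop/detect w/ 200 uM XO + 300 uM Fe(II) in 50 mM H2SO4, 30 min; A573/A405. Buffer 25 mM Hepes pH 7.5, 0.01% Triton X-100. No-enzyme wells as negative control.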
# Tau filament bind – binds recombinant human tau filaments; recombinant tau filaments, thioflavin S fluorescence, 15 h; filaments grown with octadecylsulfate alongside compound; Potency, µM (top dose mostly 57.1 µM), inactives show at the top dose activity change, negative = inhibition; hit rate 2% among 71,000; AID 596;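 further: actives lower thioflavin S fluorescence by blocking filaments or displacing dye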
#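 Read-out: ThS fluorescence, 450 nm excitation/510 nm emission; lower signal marks blocked filament formation or displaced dye. Tau at 1 uM with 30 uM ODS, 10 uM ThS, 5 mM DTT, 100 mM NaCl, 10 mM HEPES pH 7.4; 15 h, 37 C.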
# ERK AVP inh – blocks ERK signaling stimulated by vasopressin; hit rate 0.99% among 72,000; HEK293-V1b, vasopressin-stimulated pERK AlphaScreen; Potency, µM (doses to about 57.5 µM), inactives show at the top dose activity, negative = inhibition, most hits filed as inhibitors; further: nearly all actives have a fitted effect of over 55% in size
#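 qHTS, compounds titrated on V1b-expressing HEK293 cells. Preincubation 30 min at 37C, vasopressin 25 nM for 5 min, lysis 10 min, bead incubation 5 hr at room temperature.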
# DNA Pol III inh – inhibitors of bacterial DNA polymerase III holoenzyme. hit rate 0.25% among 71,000. Potency, µM (top dose mostly 57.1 µM), for inactives: at the top dose activity change, negative = inhibition. AID 603. reconstituted DNA polymerase III holoenzyme replication, biochemical
#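 Reconstituted *E. coli* holoenzyme (0.35 nM Pol III, 1 nM beta, 154 nM SSB, 2 nM primase) was preincubated with compound for 15 min at RT. Synthesis on 1.4 nM ssM13Gori ran 35 min, then was stopped with PicoGreen/EDTA and read as dsDNA fluorescence.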
# An asterisk follows results filed as active; i = inactive; ? = inconclusive; . = not tested or not shown; [ ] = another dose, or the depositor's remark. Unless noted, the call rests on the fitted dose curve; in most records, active means well fitted curve in the direction sought with a large enough effect; inconclusive means small, poorly fitted or top-dose-only effect, or another doubt; inactive means no such curve, though single readings can be large; an effect the other way counts as inactive or inconclusive. Unless noted, on the % scale 0 is the no-effect control and ±100 the full control effect; potency means the concentration at half of the fitted maximal effect.
SMILES,Bst PK mod,Luciferase inh,15-hLO inh,Tau filament bind,ERK AVP inh,DNA Pol III inh
COc1cccc(Nc2nc(-c3sc(N)nc3C)cs2)c1,i,-21%,-1%,13µM*,?,-7%
Cn1c(-c2cccc(Br)c2)cnc1NCc1cccnc1,>57,0%,16%,13%,-18%,-6%
COCCNC(=O)c1ccc(Cc2nc3ccccc3[nH]2)cc1,.,.,-1%,.,.,.
COc1ncc2nc(-c3ccccc3)c(=O)n(-c3ccccc3)c2n1,.,0%[11.4 µM],-5%,-1%,?,0%
Nc1nc(SC/C=C\c2ccccc2)c2[nH]cnc2n1,.,0%[11.4 µM],8%[11.4 µM],24%[11.4 µM],10%[11.5 µM],-9%[11.4 µM]
Fc1ccc(-c2cc3nc(-c4ccccc4)cc(N4CCN(CCN5CCOCC5)CC4)n3n2)cc1,2.4*,1%,-11%,109%,-19%,-6%
CCOC(=O)c1ccc(NC(=O)CCc2nc(-c3ccccc3)no2)cc1,>57,1%,-18%,93%,16µM*,-1%
COc1ccc(NC(=O)c2cc3ccccc3o2)cc1,.,6.3µM*,-5%,24%,-7%,1%
Cc1ccc(C(=O)Nc2ccc(Cl)cn2)cc1,9.1*,6.3µM*,3%,7%,17%,-6%
Cc1cccc(CNc2cc(-c3ccoc3)ncn2)c1,.,0%[2.29 µM],-3%,-5%,?,0%
Cc1ccc(S(=O)(=O)c2c(N)n(/N=C/c3ccco3)c3nc4ccccc4nc23)cc1,>57,-3%,5%,2%,10%,0%
CN1CCc2c(sc3c2c(=O)n(-c2ccccc2)c2nnc(SCc4ccccc4F)n32)C1,>57,-1%,?,13µM*,-9%,-1%
Oc1ccc2[nH]ccc2c1,>57,-4%,?,20µM*,-29%,-2%
Nc1nc2ncc(=O)[nH]c2c(=O)[nH]1,.,.,5%,.,2%,.
CC1CCCC(C)N1C(=O)c1cc(F)c(F)cc1Cl (configuration not stated),.,-2%,7%,4%,-20%,-1%
C[C@@]12CC[C@@H]3[C@H](CCC4=CC(=O)CC[C@]43C)[C@@H]1CC[C@@H]2C(=O)Cn1cnc2c(=S)nc[nH]c21,.,-1%[11.4 µM],-18%[11.4 µM],12%[11.4 µM],-9%[11.5 µM],-6%[11.4 µM]
O=C(N/N=C1/C[C@@H](O)[C@@H](O)[C@@H]2[C@@H]3C(=O)N(C[C@@H]4CCCO4)C(=O)[C@H]3CC[C@H]12)OCc1ccccc1,.,-1%[11.4 µM],?,.,33%[11.5 µM],.
CCOc1ccccc1C(=O)Nc1cc(Cl)ccc1O,>57,1%,10µM*,112%,10µM*,1%
CCc1cccc(NC(=O)CS(=O)Cc2nc(-c3ccc(C)cc3)oc2C)c1 (configuration not stated),.,-1%,-17%,180%,32µM*,-1%
COc1cc(C(Nc2ccc3c(c2)OCO3)C(=O)NC2CCCCC2)cc(OC)c1OC (configuration not stated),>57,-39%,0.63µM*,-23%,?,2%
O=C(c1cccs1)N1CCC(c2ccccc2)C1 (configuration not stated),.,13µM*,0%,10%,-15%,3%
COc1ccc2c(=O)c(-c3nc(C)cs3)coc2c1,4.1*,2µM*,.,.,.,.
Oc1ccc(Nc2nc(N3CCCC3)c3ccccc3n2)cc1,i,-10%,?,132%,32µM*,32µM*
CCOC(=O)c1cnc(SCC(=O)c2ccccc2)nc1N,.,4µM*,-5%,98%,-1%,1%
O=C(c1cnccn1)N1CCC2(CC1)CN(Cc1ccccc1)C2,.,-1%[11.4 µM],5%,-3%,15%,-3%
SMILES,Bst PK mod,Luciferase inh,15-hLO inh,Tau filament bind,ERK AVP inh,DNA Pol III inh
Cc1cc(C)n2c(SC/C(O)=C(\C#N)c3nc4ccccc4[nH]3)nnc2n1,>57,-2%,-29%,10µM*,17%,-7%
COc1ccccc1CNC(=O)Nc1cccs1,.,.,13µM*,.,.,.
O=c1oc2ccccc2cc1O,.,.,4%,.,12%,.
COc1ccc(C(=O)N2CCC3(CC2)CN(c2ccccc2)C3)cc1,.,-8%[11.4 µM],14%,-9%,?,-6%
CCNc1ncc2nc(-c3cc(F)cc(F)c3)c(=O)n(C3CC3)c2n1,.,1%[11.4 µM],-6%,66%,6%,-8%
CN(C)CC(=O)N1c2ccccc2CCc2ccc(NC(=O)c3ccc(N)cc3)cc21,>57,-21%,-6%,16µM*,12%,0%
COCCn1c(C)cc(C(=O)COC(=O)c2n[nH]c3ccccc23)c1C,1.4*,1.3µM*,-7%,38%,?,-3%
CC(C)(CO)[C@H](O)C(=O)NCCC(=O)O,.,1%[25.5 µM],16%[25.6 µM],-2%[25.6 µM],-9%[25.7 µM],-5%[25.6 µM]
Cn1c(-c2ccc(F)cc2)cnc1SCC(=O)N1CCCCC1,.,16µM*,9%,-7%,-6%,11%
COc1ccc(CNc2cc(-c3ccccc3C)ncn2)c(OC)c1,.,-4%[2.29 µM],7%,6%,13µM*,4%
O=C1[C@@H]2[C@@H]3C=C[C@H]([C@@H]2C(=O)N1CN1CCSCC1)[C@@H]1[C@@H]2C(=O)N(CN4CCSCC4)C(=O)[C@@H]2[C@H]31,.,2%[11.4 µM],3%[11.4 µM],3%[11.4 µM],-10%[11.5 µM],6%[11.4 µM]
C[C@H]1C[C@@H]2[C@H]3CCC4=CC(=O)C=C[C@@]4(C)[C@]3(Cl)[C@@H](Cl)C[C@]2(C)[C@]1(O)C(=O)COP(=O)(O)O,.,2%[11.4 µM],.,4%[11.4 µM],.,2%[11.4 µM]
O=C(c1[nH]o[n+](=O)c1C(=O)c1csc2ccccc12)c1csc2ccccc12,.,3%[11.4 µM],-15%[11.4 µM],2%[11.4 µM],-6%[11.5 µM],10%[11.4 µM]
CCOc1ccc(C2c3c(oc4ccccc4c3=O)C(=O)N2c2ccc(C)cn2)cc1OC (configuration not stated),.,0%,-1%,4µM*,-7%,-3%
Cc1cc2sc(C)[n+](CCCOS(=O)(=O)O)c2cc1C,.,1%[11.4 µM],-7%[11.4 µM],3%[11.4 µM],13%[11.5 µM],-7%[11.4 µM]
c1ccc(-n2ncc3c(NCC4CCCO4)ncnc32)cc1 (configuration not stated),i,-27%[25.5 µM],.,.,.,.
Cc1ccc(C(CC(=O)c2ccco2)SCCO)cc1 (configuration not stated),.,25µM*,4%,8%,52%,-9%
Cc1noc(C)c1-c1nc(N(C)C)c2ccccc2n1,.,-3%[2.29 µM],16µM*,-5%,-14%,-6%
O=C(Nc1ccccc1)c1ccc(Cc2nc3ccccc3[nH]2)cc1,.,.,-2%,.,.,.
CCc1cccc2nc3c(c([Si](C)(C)C)c12)Cn1c-3cccc1=O,.,.,.,16µM*,22%,-13%
Cc1[nH]n(-c2ccccc2)c(=O)c1/C=N/O,.,1%,-11%,-7%,-4%,-5%
O=c1oc2c3c4c(cc2cc1-c1nc2ccccc2[nH]1)CCCN4CCC3,.,2µM*,-19%,i,-23%,471%
COCC(=O)N1CCC2(CC1)CN(c1cccc(-c3ccccc3)c1)C2,.,-2%[11.4 µM],-8%,-6%,-18%,-3%
